HPGD block = qHTS Assay for Inhibitors of HPGD (15-Hydroxyprostaglandin Dehydrogenase); 15-hydroxyprostaglandin dehydrogenase [NAD(+)] (Homo sapiens), P15428; Potency, µM, for the others: at the highest dose activity change, negative = inhibition, actives largely listed as inhibitors; purified HPGD, NADH fluorescence kinetic, PGE2 substrate; AID 894, 2007; 150,000 compounds, 4.3% hits; active = well fitted inhibition curve with a large enough effect, not every such curve was filed as active; inconclusive = small, poorly fitted or top-dose-only effect, or another doubt; inactive = no such curve, though single readings can be large or run the other way
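20 nM HPGD preincubated 15 min at room temperature with compound in 50 mM Tris-HCl pH 8, 0.01% Tween 20. Started with 1 mM NAD+ and 30 uM prostaglandin E2; NADH fluorescence (360/450 nm) read 5 times over 30-s intervals, last minus first.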
p53ts 32C tox = qHTS Screen for Compounds that Selectively Target Cancer Cells with p53 Mutations: Cytotoxicity of p53ts Cells at the Permissive Temperature. H1299-p53A138V at 32C, ATP luminescence viability, 24 h. Potency, µM (doses to about 46.1 µM), inactives show top-dose activity change, negative = cytotoxicity, most hits filed as cytotoxic. 130,000 compounds, 0.93% hits. AID 924, 2007;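 note: 0% = DMSO and -100% = full killing by reference compound; nearly all actives have a fitted effect of over 55% in size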
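H1299-p53 A138V cells (temperature-sensitive p53) exposed 24 h to up to 46 uM compound at 32C, where p53 is wild-type in conformation. Viability read as ATP luminescence and normalised to DMSO and 100 uM tamoxifen. AC50 fitted with the Hill equation.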
p53ts 39C tox = qHTS Screen for Compounds that Selectively Target Cancer Cells with p53 Mutations: Cytotoxicity of p53ts Cells at the Nonpermissive Temperature; 130,000 compounds, 1.5% hits; Potency, µM (series often up to 46.1 µM), without a hit: top-dose activity change, negative = cell killing, hits mostly cytotoxic; H1299-p53A138V viability at 39C, ATP luminescence, 24 h; note: nearly all actives have a fitted effect of over 55% in size
12-hLO inh = qHTS Assay for Inhibitors of 12-hLO (12-human lipoxygenase); Polyunsaturated fatty acid lipoxygenase ALOX12 (Homo sapiens), P18054; purified 12-hLO, xylenol orange hydroperoxide absorbance; Potency, µM (titrated, usually from 57.1 µM), for inactives: top-dose activity change, negative = inhibition, hits mostly inhibitors; 150,000 compounds, 0.12% hits; note: nearly all actives have a fitted effect of over 55% in size
Target sequence (P18054 whole entry, looked up): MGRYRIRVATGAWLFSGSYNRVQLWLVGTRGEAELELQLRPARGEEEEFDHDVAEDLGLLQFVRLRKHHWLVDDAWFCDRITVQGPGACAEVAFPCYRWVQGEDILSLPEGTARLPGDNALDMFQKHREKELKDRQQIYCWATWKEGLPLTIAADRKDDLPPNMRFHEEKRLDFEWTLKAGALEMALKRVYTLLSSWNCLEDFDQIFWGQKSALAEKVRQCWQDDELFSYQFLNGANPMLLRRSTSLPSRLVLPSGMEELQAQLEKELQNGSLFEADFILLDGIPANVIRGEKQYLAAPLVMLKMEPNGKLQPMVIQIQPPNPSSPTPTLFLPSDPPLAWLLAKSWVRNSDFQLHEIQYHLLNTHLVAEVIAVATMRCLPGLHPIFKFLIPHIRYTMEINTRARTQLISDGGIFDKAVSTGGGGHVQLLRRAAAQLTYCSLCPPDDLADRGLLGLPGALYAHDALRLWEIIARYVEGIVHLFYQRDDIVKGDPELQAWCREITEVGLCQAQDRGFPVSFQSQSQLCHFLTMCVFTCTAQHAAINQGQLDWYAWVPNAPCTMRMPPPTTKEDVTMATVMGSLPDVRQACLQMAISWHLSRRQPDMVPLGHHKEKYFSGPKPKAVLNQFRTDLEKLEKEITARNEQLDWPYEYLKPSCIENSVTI
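Xylenol orange chromogenic assay: hydroperoxide from 12hLO oxidises Fe(II), giving red-shifted Fe(III)-XO absorbance. Conditions: 150 nM enzyme, 40 uM arachidonic acid, 25 mM Hepes pH 7.0, 0.01% Triton X-100, 30 min, room temperature.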
Starred values were filed as active, the others as inactive; ? = inconclusive; nt = no result given; [ ] = remark or other dose. An excerpt weighted towards active compounds, which were near 4.4% of everything screened. Unless noted, calls come from the whole dose curve; as a rule, active = well fitted curve in the direction sought with a large enough effect; inconclusive = small, poorly fitted or top-dose-only effect, or another doubt; inactive = no such curve, though single readings can be large; an effect the other way counts as inactive or inconclusive. Unless noted, % is set by controls: 0 for no effect and ±100 for the full control effect; potency is the fitted concentration of half-maximal effect.

SMILES	HPGD block	p53ts 32C tox	p53ts 39C tox	12-hLO inh
Oc1cc(CN2COc3ccccc32)c(O)cc1CNC1CCCCC1	1.58µM*	0.9%[9.22 µM]	2.2%[9.22 µM]	9.7%[11.4 µM]
Cc1cc(O)c(C=O)c(O)c1C(=O)O	-8.9%	3.7%	-2.0%	0.0%
COCCn1c(=O)c(-c2ccc(F)cc2)nc2cnc(OCc3ccccc3)nc21	?	-0.8%	-5.2%	-0.8%
Cc1cccc(-c2noc(CCC(=O)NCc3ccco3)n2)c1	-21.3%	nt	nt	-2.0%
COc1ccc(-c2nc3cnc(N4CCNCC4)nc3n(CCC#N)c2=O)cc1	-28.1%	-13.7%	-8.2%	-0.3%
CCOC(=O)c1c(NC(=O)Cn2nc(C(F)F)cc2C(F)F)sc(C)c1C	?	nt	nt	-14.3%
CC(C)Oc1ccc(C(=O)N2CCN(c3nc4c(F)cc(F)cc4s3)CC2)cc1	nt	1.1%	-9.6%	nt
COc1cc(-c2cc(OC)c3c(C)oc(C)c3c(=O)c2)ccc1OC(=O)c1ccccc1F	nt	2.6%	-8.8%	nt
COc1ccc2[nH]c3nc(SC(C)C)nnc3c2c1	-11.9%	15.8µM*	10µM*	-0.4%
COc1cccc(NC(CNS(=O)(=O)c2ccc(C)cc2)c2ccccc2)c1 (stereo unspecified)	nt	10.6%	?	nt
Oc1ccccc1C(=S)N1CCCCCC1	8.91µM*	4.9%	5.5%	8.0%
O=C1CC(N2CCC(c3nc4ccccc4o3)CC2)C(=O)N1c1ccc(Cl)c(C(F)(F)F)c1 (stereo unspecified)	20µM*	-4.1%	-5.3%	-16.5%
CCOc1ccc(-n2c(=O)c3c(C)c(C(=O)N(C)C)sc3n(CC(=O)Nc3c(C)cc(C)cc3C)c2=O)cc1	nt	-14.1%	-15.4%	nt
CC(=O)O[C@H]1C2=C(C(=O)[C@H]3O[C@@H]31)[C@@H]1[C@@H]3[C@@H](C)OC=C4[C@H](O)[C@H]5O[C@@H]5C(=O)[C@]43C2O[C@H]1C	nt	6.2%[9.22 µM]	-2.5%[9.22 µM]	nt
C/C(N)=C(/C#N)C(=O)CSc1nnc(NC(C)C)s1	-20.7%	3.3%	-2.9%	-4.7%
CN1CCN([C@@H]2Cc3ccccc3Sc3ccc(Cl)cc32)CC1	nt	20µM*	15.8µM*	12.7%
Cc1ccccc1Cn1nnc2c(=O)[nH]c(C3CCCN(C(=O)c4ccc(C(C)(C)C)cc4)C3)nc21 (stereo unspecified)	nt	8.5%	31.6µM*	nt
CCc1cc(C(C)=O)c(O)cc1OCCCCCC(C)(C)c1nn[nH]n1	20µM*	8.7%	3.4%	-3.6%
CC(Sc1nc(-c2ccccc2)cc(C(F)(F)F)n1)C(=O)Nc1sc2c(c1C(N)=O)CCC2 (stereo unspecified)	31.6µM*	nt	nt	3.5%
O=C(O)CC1(C(=O)O)CCCCC1	-12.6%	-3.5%[9.22 µM]	2.1%[9.22 µM]	1.6%[11.4 µM]
O=C(Nc1ccc2c(c1)OCO2)c1cncc(Br)c1	-11.5%	nt	nt	0.0%
Cc1sc(NC(=O)c2ccccc2)c(C(=O)c2ccccc2)c1C	3.55µM*	nt	nt	-2.8%
Cc1cc(C)cc(-n2nnc(-c3nc(-c4ccccc4F)no3)c2C)c1	nt	-10.9%	-4.1%	nt
Nc1sccc1C(=O)c1ccccc1	-12.0%	4.3%	8.3%	0.8%
Cc1ccc(Cn2nnc3c(=O)[nH]c(C4CCN(S(=O)(=O)c5cc(C)ccc5C)CC4)nc32)cc1	22.4µM*	51.4%	38.5%	-9.3%
SMILES	HPGD block	p53ts 32C tox	p53ts 39C tox	12-hLO inh
CN(C)C(=O)c1ccc(NC(=O)c2ccccc2Sc2ccccc2C#N)cc1	17.8µM*	nt	nt	-0.6%
COc1ccc(C(=O)Nc2cc3cc(Cl)ccc3oc2=O)cc1OC	nt	8.5%	-10.7%	nt
O=C(O)c1ccc2c(c1)C(=O)N(Cc1ccc3c(c1)OCO3)C2=O	4.47µM*	nt	nt	-7.4%
CCCCCCCCCCCCC/C=C\[C@@H](O)[C@H](CO)NC(C)=O	-9.1%	25.2%	31.6µM*	-1.6%
CCOC(=O)c1c(NC(C)=O)c2c3c(sc2n1Cc1nc(-c2cccc(C)c2)oc1C)CCCC3	nt	6.0%	17.9%	nt
CC(C)(C)c1nnc2sc(SC/C(O)=C(\C#N)c3nc4ccccc4[nH]3)nn2c1=O	20µM*	-1.1%	-2.1%	-5.3%
O=C(c1cc(-c2ccc(Cl)c(Cl)c2)on1)N1CCCC1	-10.4%	-3.8%	4.2%	-5.8%
Cn1nc(-c2ccc(C(=O)N3CCN(Cc4ccccc4)CC3)cc2)c2ccccc2c1=O	15.8µM*	nt	nt	4.8%
Cc1ccc(CNS(=O)(=O)c2ccc3c(c2)OCCO3)cc1	-2.7%	nt	nt	-1.6%
